Sampled rows, rich in hits. Any-hit rate of the full collection: about 0.43%.
GLA inh pH 4.5 – alpha-galactosidase A (human) inhibition, pH 4.5 | P06280 | purified enzyme, 4-MU-alpha-Gal fluorescence, pH 4.5 | activity change, negative = inhibition, % at 105 µM | 230,000 tested, under 10 active;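 note: 0% = full activity with enzyme and -100% = basal without enzyme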
N370S GC – N370S glucocerebrosidase modulation, Gaucher chaperone candidate; P04062; N370S GC spleen homogenate, 4MU-glucoside fluorescence; Potency, µM (highest dose often 59.4 µM), inactives show top-dose activity change, negative = inhibition, usual class: inhibitors; hit rate 0.092% among 330,000; AID 2101;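 note: potency is the fitted concentration of half-maximal effect; 0% = full enzyme activity and -100% = no enzyme basal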
GAA inh – alpha-glucosidase (human) inhibition | purified human GAA, 4-MU-alpha-glucoside fluorescence | Potency, µM (highest dose often 76.9 µM), for the others: at the top dose activity change, negative = inhibition, usual class: inhibitors | hit rate 0.005% among 200,000 | AID 1466;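 note: potency is the fitted concentration of half-maximal effect; plate controls were uninhibited enzyme wells for no effect and no-enzyme background for full effect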
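Activity normalized between no-enzyme (basal) and enzyme-only wells. Conditions: 4 nM human enzyme, 400 uM fluorogenic substrate, citrate/phosphate pH 5.0 with Tween-20, 20 min room temperature, compounds up to 77 uM.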
aGal spleen mod – alpha-galactosidase A (human) modulation; P06280; Potency, µM (highest dose often 80 µM), inactives show top-dose activity change, negative = inhibition, actives largely listed as inhibitors; hit rate 0.008% among 240,000; human spleen homogenate, 4MU-alpha-Gal fluorescence, 40 min; AID 2107;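 note: potency is the fitted concentration of half-maximal effect; 0% = enzyme with vehicle and -100% = no enzyme basal signal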
Target sequence (P06280 32-429 limits assumed): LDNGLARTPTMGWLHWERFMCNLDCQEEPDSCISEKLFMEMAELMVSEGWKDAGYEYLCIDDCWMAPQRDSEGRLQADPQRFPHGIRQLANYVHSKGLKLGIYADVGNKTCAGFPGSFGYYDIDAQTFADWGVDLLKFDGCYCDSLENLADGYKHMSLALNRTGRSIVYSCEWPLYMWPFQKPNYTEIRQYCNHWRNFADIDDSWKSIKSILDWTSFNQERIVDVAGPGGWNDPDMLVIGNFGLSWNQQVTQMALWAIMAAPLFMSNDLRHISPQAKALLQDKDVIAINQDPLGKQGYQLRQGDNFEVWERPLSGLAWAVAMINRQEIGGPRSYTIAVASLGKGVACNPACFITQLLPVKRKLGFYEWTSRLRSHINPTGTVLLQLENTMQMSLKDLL
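qHTS titration in buffer at pH 5.0. Alpha-galactosidase activity in spleen homogenate was measured via 4-methylumbelliferone release from 1 mM fluorogenic substrate after 40 min at 37C and a pH 10 stop. AC50 came from Hill fits of control-normalized data.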
GAA glycogen – alters human alpha-glucosidase cleavage of glycogen. P10253. recombinant GAA, glycogen substrate, Amplex Red glucose oxidase fluorescence. Potency, µM (doses to about 76.4 µM), inactives show top-dose activity change, negative = inhibition, actives largely listed as inhibitors. hit rate 0.38% among 300,000. AID 2100;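 note: potency is the fitted concentration of half-maximal effect; 0% = full enzyme reaction and -100% = no-enzyme basal signal; the screen sought inhibitors and activators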
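qHTS, 1536-well; enzyme 4 nM final; cpd up to 77 uM; substrate bovine liver glycogen 30 ug; 50 mM citrate/phosphate pH 5.0, 0.01% Tween-20; 37 C, 40 min; Amplex Red detection 45 min RT; Hill fit → AC50.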
GAA spleen mod – inhibits or activates alpha-glucosidase in human spleen homogenate. AID 2112. hit rate 0.006% among 240,000. human spleen homogenate, 4-MU-alpha-glucoside fluorescence. P10253. Potency, µM (series often up to 79.9 µM), inactives show at the top dose activity change, negative = inhibition, most hits filed as inhibitors;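 note: potency is the fitted concentration of half-maximal effect; 0% = enzyme with vehicle and -100% = no enzyme basal signal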
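AC50 values come from Hill-equation fits of concentration-response data, normalized to no-enzyme and full-activity controls. Enzyme source: 1 ug human spleen homogenate; 1 mM fluorogenic 4-MU glucoside, pH 5.0 citrate buffer, 37 C, 40 min.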
* = called active by the depositor; u = inconclusive; x = no result given; [ ] = dose if it differs, or a comment. Calls come from the whole dose curve; as a rule, active = well fitted curve in the direction sought with a large enough effect; inconclusive = small, poorly fitted or top-dose-only effect, or another doubt; inactive = no such curve, though single readings can be large; an effect the other way counts as inactive or inconclusive.

SMILES | GLA inh pH 4.5 | N370S GC | GAA inh | aGal spleen mod | GAA glycogen | GAA spleen mod
COC(=O)C1=C(C)[C@H](O)[C@@H](C)[C@](C)(c2cc(OC)c(C)c(OC)c2COc2ccccc2)O1 | 0 | 5% | x | 12% | x | -8%
Cc1ccc(OCCn2cc(C(=S)N3CCCC3)c3ccccc32)cc1C | 3 | 13% | 1% | -2% | -3% | -19%
COc1ccc(OC)c(NC(=O)Nc2ccccc2C)c1 | 0 | 2% | u | 4% | 2% | 3%
Cc1ccc2nc(-c3ccc(O)cc3)c(Nc3ccc4c(c3)OCCO4)n2c1 | -12 | u | 1%[15.4 µM] | 11% | 14µM* | 4%
C#CCOCCOCCOCCNc1nc(N2CCN(C(=O)CCCCCCCCCCNC(=O)[C@H](CO)n3cc(CCCSC)nn3)CC2)nc(N2CCN(C(=O)CCCCCCCCCCNC(=O)[C@H](CCCN=C(N)N)n3cc(C[C@@H](C)CC)nn3)CC2)n1 | x | 3.2µM* | x | x | x | x
O=C(NNc1nc2ccccc2nc1C(F)(F)F)c1ccccc1 | -2 | -6% | -4% | -8% | 11µM* | -18%
Cc1cccc(Nc2c(-c3ccc(N4CCOCC4)cc3)nc3ncccn23)c1 | 6 | 9% | 4% | -1% | 35µM* | -3%
COc1ccc(-c2ccc(C3C4C=CCC(C)C4C(=O)N3Cc3ccccc3)c(F)c2)cc1C (centres undefined) | x | -4% | x | 2% | x | -4%
Cc1cc(C)c2c(-n3cccc3)c(C(=O)NNS(=O)(=O)c3ccc(Cl)cc3)sc2n1 | 4 | 26% | -16% | 7% | 20µM* | -5%
O=C(Nc1ccc(N2CCOCC2)c2nonc12)C1CCCC1 | 5 | 1% | 0% | -2% | 7% | -1%
CCOC(=O)N1CCN(c2ccccc2O)CC1 | 2 | -1% | -5% | 1% | 11µM* | -5%
O=C(Nc1cc(S(=O)(=O)N2CCOCC2)ccc1N1CCCC1)c1cc(=O)[nH]c2ccccc12 | 12 | 16% | x | -4% | u | 10µM*
Oc1ccc(N2CCN(c3nc(-c4cccs4)nc4ccccc34)CC2)cc1 | 4 | u | x | -5% | 25µM* | -6%
Cc1cccc(-c2ccc(C=Nc3c(C)n(C)n(-c4ccccc4)c3=O)o2)c1 | 0 | 1% | -16% | 6% | 4µM* | 4%
Cc1ccc2onc(CC(=O)N(C)c3ccccc3)c2c1 | x | x | x | x | -5%[76.3 µM] | x
CC1(C)C(c2ccco2)=[N+]([O-])C2(CCCCC2=O)N1O (centres undefined) | -4 | 3% | -7% | 5% | -13% | 7%
CCCCn1cnc2c(c(-c3ccccc3)c(-c3ccccc3)n2Cc2ccco2)c1=N | -3 | u | x | -1% | 4% | 2%
COc1ccc(C2/C=C\CN(S(=O)(=O)c3ccc(C)cc3)C(C)C(=O)N2Cc2ccc(F)cc2)cc1 (centres undefined) | x | -11% | x | -2% | x | -3%
Oc1ccc(C(c2nnnn2C2CCCCC2)N2CCOCC2)cc1 (centres undefined) | 6 | -19% | 8% | -3% | -5% | -6%
Cc1c2cnn(CC(=O)N3CCN(c4ccccc4)CC3)c(=O)c2c(C)n1Cc1ccc(F)cc1 | x | x | x | x | 8%[76.3 µM] | x
CCN1C(=O)c2ccccc2Sc2ccc(C(=O)NCCCN3CCOCC3)cc21 | 8[21.1 µM] | -9% | 1% | 7% | -11% | 0%
O=C1CCCC2=C1C(c1ccc(O)c(O)c1)Nc1ccc3ncccc3c12 (centres undefined) | -5 | 6% | -2% | 6% | 2.8µM* | -2%
C#CCOCCOCCOCCNc1nc(N2CCN(C(=O)CCCCCCCCCCNC(=O)[C@H](CCC(=O)O)n3cc(CCCCCN)nn3)CC2)nc(N2CCN(C(=O)CCCCCCCCCCNC(=O)[C@@H]([C@H](C)O)n3cc(C)nn3)CC2)n1 | x | -21% | x | x | x | x
O=C(CN1CCN(c2ccc(O)cc2)CC1)Nc1cc([N+](=O)[O-])ccc1Cl | -2 | -3% | 2% | 11% | 11µM* | 3%
CCOC(=O)C(C(C)=O)c1c(Br)c(O)c(O)c2c(C(=O)c3ccc(C)cc3)coc12 (centres undefined) | 3 | 1% | -10% | -3% | 32µM* | -13%
SMILES | GLA inh pH 4.5 | N370S GC | GAA inh | aGal spleen mod | GAA glycogen | GAA spleen mod
c1ccc(CCNc2nc(-c3ccncc3)nc3ccccc23)cc1 | -1 | 14µM* | x | -5% | -3% | 0%
O=C1NN(c2ccc(F)c(Cl)c2)C(=O)/C1=C\c1cccc(OC(=O)c2cccs2)c1 | 1 | -9% | -2% | 8% | u | 4%
c1ccc(C(c2ccccc2)N2CC[C@@]3(CCCNC3)C2)cc1 | x | -7% | x | 1% | x | -4%
COc1cccc(NC(=S)N(CCCN2CCOCC2)Cc2cn(C)c3ccccc23)c1 | -2 | 2.8µM* | -4% | -8% | 4% | -5%
CN(C(=O)c1ccoc1)c1ccccc1I | x | 9% | x | 3% | x | -3%
COc1ccc(C(=O)c2ccccc2)c2c(O)ccc(C(=O)c3ccccc3)c12 | 5 | 5% | -5% | 6% | -3% | 5%
COc1cccc(COCCN2CCN(S(=O)(=O)c3ccccc3)CCC2=O)c1 | x | -1% | x | 2% | x | -6%
Nc1ccc2nc(N3CCOCC3)sc2c1 | -6 | 0% | -3% | 1% | 6.3µM* | 2%
COc1cc(/C=N/NC(=O)NC2CCCCC2)ccc1O | -10 | u | x | -3% | 25µM* | 2%
O=C(CSc1ccc2ccccc2c1)N1CCN(c2ccc(O)cc2)CC1 | 0 | -22% | x | -1% | 16µM* | -3%
O=C(c1cccc(F)c1)N1CCC2(CC1)CN(c1cccc(-c3ccccc3)c1)C2 | x | 9% | x | -4% | x | 0%
CC(C)Nc1nc(NC(C)C)nc(N(C)N)n1 | 2 | x | -3% | 4% | 28µM* | 1%
COc1ccc(NC(=S)NNC(=O)c2cccnc2)cc1OC | 2 | -10% | -7% | 7% | 4µM* | -6%
CSc1ccc(-c2nc3cccc(C)n3c2Nc2ccc(Cl)cc2)cc1 | x | x | x | x | 5.6µM* | x
COc1c(-c2ccc(O)c(O)c2)oc2cc(O)cc(O)c2c1=O | -8 | -10% | x | -6% | 35µM* | 3%
CCOc1cc(/C=C(\C#N)C(N)=O)cc(CSc2ccccc2)c1O | x | -2% | x | 9% | x | 2%
COC(=O)[C@@]1(Cc2ccc(OC)cc2)[C@H]2c3cc(C(=O)N(C)C)n(Cc4ccc(C)c(F)c4F)c3C[C@H]2CN1C(=O)c1ccccc1 | -20 | -8% | x | -6% | x | 1%
O=S(=O)(Nc1cccc2cccnc12)c1ccc(Br)s1 | x | -5% | x | 1% | x | 4%
Cc1cccc(N2CCN(CCCNC(=O)Cn3ncc4c([nH]c5ccccc54)c3=O)CC2C)c1 (centres undefined) | x | x | x | x | -5%[76.3 µM] | x
COc1cccc([C@@H]2Oc3ccc(OC)cc3C[C@H]2OC(=O)NS(=O)(=O)c2ccc(C)cc2)c1 | -1 | -3% | x | 11% | x | 4%
S=C(NNC(=S)Nc1ccccc1)Nc1ccccc1 | x | 1% | x | x | u | x

Source: PubChem BioAssay
